Data reported in PubChem BioAssay (EPA / NIEHS).
Calls of active or inactive are those of the source. How the source made its calls: active means hit-call score of the fitted dose curve at least 0.9, where 1 is the maximum; inactive means score below 0.9.

Biological target: Nuclear respiratory factor 1 (Homo sapiens) (UniProt Q16656)
Assay: ATG_NRF1_CIS: Attagene CIS-FACTORIAL HepG2 Assay for human Nuclear Respiratory Factor 1 (NRF1) Orphan Gene (AID 2282987)
Settings: HepG2 NRF1 cis-element reporter, Attagene multiplex; actives raise or lower the signal
Procedure, shortened: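 Using DMSO as baseline, gain- or loss-of-signal was fitted for reporter mRNA levels in HepG2 cells transiently transfected with cis-regulated reporter units. Samples were taken 24 h after dosing and read by RT-PCR with capillary electrophoresis.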

Chain of Nuclear respiratory factor 1 (Homo sapiens) (Q16656 whole entry, looked up): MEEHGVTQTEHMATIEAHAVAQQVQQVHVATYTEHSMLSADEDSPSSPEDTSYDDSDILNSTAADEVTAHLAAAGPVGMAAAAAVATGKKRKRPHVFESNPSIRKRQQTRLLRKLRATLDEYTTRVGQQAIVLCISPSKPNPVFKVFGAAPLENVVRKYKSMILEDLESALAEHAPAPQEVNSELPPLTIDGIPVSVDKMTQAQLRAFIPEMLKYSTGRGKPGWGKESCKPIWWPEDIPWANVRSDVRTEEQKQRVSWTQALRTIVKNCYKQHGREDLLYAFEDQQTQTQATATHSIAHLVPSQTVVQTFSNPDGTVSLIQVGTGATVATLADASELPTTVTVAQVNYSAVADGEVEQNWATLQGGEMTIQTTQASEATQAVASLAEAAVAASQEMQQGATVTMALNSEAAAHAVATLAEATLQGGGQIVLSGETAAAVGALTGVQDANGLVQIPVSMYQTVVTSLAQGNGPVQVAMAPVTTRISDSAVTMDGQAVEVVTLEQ

outcome, inactive:
CC1OC1C1CCC2(C)OC2C1 (stereo not given)
c1ccc(-c2ccccn2)nc1
CC1(C)O[C@@H]2C[C@H]3[C@@H]4C[C@H](F)C5=CC(=O)C=C[C@]5(C)[C@@]4(F)[C@@H](O)C[C@]3(C)[C@]2(C(=O)CO)O1
CC(=O)OC1C2(C)CCC(C2)C1(C)C (stereo not given)
CCCCCCCOC(=O)CCC
CCOC(=O)Cc1cccc2ccccc12
C=C(C)C(=O)OCCO
C=CC=CC=CCCCCC
CC(=O)OCCC1CCCCC1
CC(=O)[C@H]1[C@H](C#N)C[C@H]2[C@@H]3CC=C4C[C@@H](O)CC[C@]4(C)[C@H]3CC[C@@]21C
CCCCC/C=C\CCC=O
Nc1ccc(N=Nc2ccccc2)c(N)n1
C=CC(C)(CCC=C(C)C)OC(=O)CC(C)C (stereo not given)
CC(C)(C)c1ccc(N)cc1
O=C(c1ccccc1)c1ccc(O)c(O)c1O
Nc1ccc2cc3ccccc3cc2c1
CN(C)CCCN(C)C
Cc1ccc([N+](=O)[O-])cc1S(=O)(=O)O
COc1cc(NC(=O)CC(C)=O)c(OC)cc1Cl
CNC(=S)NN
O=C(O)CCCC[C@@H]1SC[C@@H]2NC(=O)N[C@@H]21
CCCOC(=O)CCCCC(=O)OCCC
C=C(C)CCO
C=C[Si](C)(C)O[Si](C)(C)C=C
CCCCCCCCCCCCCCCCCC#N
CC(C)(C)C1CCCCC1=O (stereo not given)
C[C@]12CCC(=O)C=C1CC[C@@H]1[C@@H]2C(=O)C[C@@]2(C)[C@H]1CC[C@]2(O)C(=O)CO
CC1(C)O[C@@H]2C[C@H]3[C@@H]4C[C@H](F)C5=CC(=O)CC[C@]5(C)[C@H]4[C@@H](O)C[C@]3(C)[C@]2(C(=O)CO)O1
O=C1c2ccccc2C(=O)C1c1nc2ccccc2c(Br)c1O
O=C(Nc1ccccc1)c1ccccc1O
CC=CC(=O)N(CC)c1ccccc1C
CC(=O)OCC(=O)[C@@]12N=C(C)O[C@@H]1C[C@H]1[C@@H]3CCC4=CC(=O)C=C[C@]4(C)[C@H]3[C@@H](O)C[C@@]12C
CCC(C)OC(=O)c1ccc(O)cc1 (stereo not given)
CCCCCCCCCCCCCCCC(=O)OCC
O=c1[nH]nc(-c2ccc([N+](=O)[O-])o2)o1
O=c1cc(-c2ccccc2)oc2ccccc12
CC(=O)NS(=O)(=O)c1ccc(N)cc1
CCCCCC/C=C/C=O
O=C1CCCN1CCO
C=C(C)c1cccc(C(C)(C)N=C=O)c1
